Where “and” joins values, the source holds several entries; their conditions need not be identical. Identical values can stand only once. Results filed as inconclusive are left out. Calls of active or inactive are those of the source. Unless noted, calls come from the whole dose curve; as a rule, active = well fitted curve in the direction sought with a large enough effect; inconclusive = small, poorly fitted or top-dose-only effect, or another doubt; inactive = no such curve, though single readings can be large; an effect the other way counts as inactive or inconclusive.
Legend:
[1] = biological target: Cytochrome P450 1A2 (Homo sapiens) (UniProt P05177); assay: p450-cyp1a2 (AID 410; calls by dose curve; note: potency is the fitted concentration of half-maximal effect;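 for activity change, negative = inhibition: -100% = full effect of reference inhibitor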)
Chain of Cytochrome P450 1A2 (Homo sapiens) (P05177 whole entry, looked up): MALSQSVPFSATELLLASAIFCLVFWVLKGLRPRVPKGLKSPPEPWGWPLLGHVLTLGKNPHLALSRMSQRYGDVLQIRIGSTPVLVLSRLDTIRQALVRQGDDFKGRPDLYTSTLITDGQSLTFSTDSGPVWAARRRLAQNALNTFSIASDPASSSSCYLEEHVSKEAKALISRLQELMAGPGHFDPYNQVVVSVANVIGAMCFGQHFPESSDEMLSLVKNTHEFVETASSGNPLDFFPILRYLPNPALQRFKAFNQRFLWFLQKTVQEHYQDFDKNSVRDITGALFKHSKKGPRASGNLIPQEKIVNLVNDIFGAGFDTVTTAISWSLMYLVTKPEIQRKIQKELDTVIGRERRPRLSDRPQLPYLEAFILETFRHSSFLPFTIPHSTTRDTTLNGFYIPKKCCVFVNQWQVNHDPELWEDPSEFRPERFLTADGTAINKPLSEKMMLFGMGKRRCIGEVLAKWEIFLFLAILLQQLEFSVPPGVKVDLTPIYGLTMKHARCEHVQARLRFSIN
How it was run: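 Human CYP1A2 (20nM) demethylated Luciferin-ME at its Km (100uM) in 100mM KPO4. After 10 min compound preincubation, NADPH regeneration ran the reaction 60 min at room temperature. Luciferin was read by luminescence, normalized to 57 uM furafylline.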

[2] = biological target: Glucocorticoid receptor (Homo sapiens) (UniProt P04150); assay: GR-GFP Redistribution (AID 450;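 active = compounds whose dose series gives a full or clear partial fitted curve of increased nuclear translocation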; note: potency is the fitted concentration of half-maximal effect); conditions: U2OS GR-GFP nuclear translocation, laser cytometry, 2 h
Chain of Glucocorticoid receptor (Homo sapiens) (P04150 whole entry, looked up, the tested form may be a part): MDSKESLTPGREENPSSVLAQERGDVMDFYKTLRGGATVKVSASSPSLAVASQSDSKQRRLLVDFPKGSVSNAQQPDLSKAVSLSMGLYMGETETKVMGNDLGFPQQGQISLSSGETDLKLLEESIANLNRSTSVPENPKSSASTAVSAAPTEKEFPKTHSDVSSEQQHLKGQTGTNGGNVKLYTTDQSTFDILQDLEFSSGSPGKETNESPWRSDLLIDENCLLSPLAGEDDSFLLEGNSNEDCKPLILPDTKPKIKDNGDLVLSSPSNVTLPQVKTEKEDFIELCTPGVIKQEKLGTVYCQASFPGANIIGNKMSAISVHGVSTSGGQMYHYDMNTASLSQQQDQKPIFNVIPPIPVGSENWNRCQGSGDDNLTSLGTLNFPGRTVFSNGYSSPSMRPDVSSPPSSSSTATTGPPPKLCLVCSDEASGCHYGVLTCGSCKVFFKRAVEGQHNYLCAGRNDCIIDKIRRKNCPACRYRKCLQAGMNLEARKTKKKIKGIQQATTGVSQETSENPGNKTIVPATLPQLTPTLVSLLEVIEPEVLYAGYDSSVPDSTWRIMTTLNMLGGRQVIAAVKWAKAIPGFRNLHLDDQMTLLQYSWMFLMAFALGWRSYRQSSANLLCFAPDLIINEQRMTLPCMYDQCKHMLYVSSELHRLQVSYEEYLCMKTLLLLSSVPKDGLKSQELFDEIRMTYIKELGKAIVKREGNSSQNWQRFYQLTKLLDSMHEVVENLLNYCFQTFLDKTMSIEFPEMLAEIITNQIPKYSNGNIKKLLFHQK

[3] = biological target: Glucocorticoid receptor (Homo sapiens) (UniProt P04150); assay: GR-EFC Redistribution (AID 451; calls by dose curve; note: potency is the fitted concentration of half-maximal effect); conditions: CHO-K1 GR-EFC translocation, beta-gal luminescence, 2 h
How it was run: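 CHO-K1 cells stably expressing nuclear-localized β-gal enzyme acceptor and GR fused C-terminally to the enzyme donor fragment; ligand-driven nuclear translocation restores β-gal by complementation. Compounds titrated up to 46 uM final, 2 h at 37 °C; luminescence read.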

[4] = biological target: 3',5'-cyclic-AMP phosphodiesterase 4B (Homo sapiens) (UniProt Q07343); assay: qHTS Assay for Inhibitors of PDE-IV (AID 607; active = well fitted activation curve with a large enough effect in the main read-out, with a control signal flat, not every such curve was filed as active; note: % of control where 0% means no effect)
Chain of 3',5'-cyclic-AMP phosphodiesterase 4B (Homo sapiens) (Q07343 whole entry, looked up): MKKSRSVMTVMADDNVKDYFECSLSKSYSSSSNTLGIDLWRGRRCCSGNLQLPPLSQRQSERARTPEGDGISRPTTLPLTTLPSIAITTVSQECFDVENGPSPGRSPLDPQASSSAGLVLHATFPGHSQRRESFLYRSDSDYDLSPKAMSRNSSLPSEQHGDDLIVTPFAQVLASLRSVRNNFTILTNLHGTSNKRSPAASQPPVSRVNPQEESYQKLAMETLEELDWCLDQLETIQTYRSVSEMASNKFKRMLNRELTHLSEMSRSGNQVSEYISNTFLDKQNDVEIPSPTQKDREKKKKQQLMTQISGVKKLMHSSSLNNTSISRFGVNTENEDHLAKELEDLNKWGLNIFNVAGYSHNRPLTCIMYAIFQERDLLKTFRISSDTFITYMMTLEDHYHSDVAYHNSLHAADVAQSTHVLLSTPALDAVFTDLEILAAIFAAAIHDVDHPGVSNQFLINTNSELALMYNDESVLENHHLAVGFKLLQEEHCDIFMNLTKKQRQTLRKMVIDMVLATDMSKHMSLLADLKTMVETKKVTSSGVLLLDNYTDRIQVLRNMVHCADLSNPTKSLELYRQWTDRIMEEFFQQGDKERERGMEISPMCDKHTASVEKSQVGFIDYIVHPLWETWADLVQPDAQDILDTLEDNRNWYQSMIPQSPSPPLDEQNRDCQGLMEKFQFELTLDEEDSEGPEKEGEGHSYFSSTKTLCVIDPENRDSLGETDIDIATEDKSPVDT
How it was run: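 ACTOne HEK293 cells carry a modified cAMP-gated CNG channel and express endogenous PDE4; plated 1000 cells/well, compounds up to 22.9 uM final. Membrane-potential dye fluorescence (ex 535/em 590) was read; parental cells received 10 uM forskolin + 100 uM RO 20-1724.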

[5] = biological target: Cytochrome P450 2C9 (Homo sapiens) (UniProt P11712); assay: qHTS Assay for Inhibitors and Substrates of Cytochrome P450 2C9 (AID 883); note: nearly all actives have a fitted effect of over 60% in size; note: potency is the fitted concentration of half-maximal effect; for activity change, negative = inhibition: % is set by controls: 0 for no effect and ±100 for the full control effect
Chain of Cytochrome P450 2C9 (Homo sapiens) (P11712 whole entry, looked up): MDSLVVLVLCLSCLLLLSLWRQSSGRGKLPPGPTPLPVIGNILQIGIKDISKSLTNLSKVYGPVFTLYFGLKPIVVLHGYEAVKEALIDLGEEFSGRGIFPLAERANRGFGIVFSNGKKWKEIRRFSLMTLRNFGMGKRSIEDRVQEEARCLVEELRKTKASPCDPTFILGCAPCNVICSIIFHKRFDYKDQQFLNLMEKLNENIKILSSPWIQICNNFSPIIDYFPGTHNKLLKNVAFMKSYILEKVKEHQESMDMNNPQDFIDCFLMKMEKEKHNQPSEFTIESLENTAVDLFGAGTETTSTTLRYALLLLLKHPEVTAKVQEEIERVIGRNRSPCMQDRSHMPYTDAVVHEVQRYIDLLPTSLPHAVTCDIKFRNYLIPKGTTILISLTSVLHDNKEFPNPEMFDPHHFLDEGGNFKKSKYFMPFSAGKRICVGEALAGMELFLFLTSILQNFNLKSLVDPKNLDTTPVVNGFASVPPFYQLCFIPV
How it was run: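 CYP2C9 deoxyluciferin hydroxylation, 37C, 60 min with NADPH regeneration; 10nM enzyme, 100uM Luciferin-H (KM). Glo detection reagent stopped reaction; luminescence normalized to sulphaphenazole (57uM) full inhibition.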

[6] = biological target: Cytochrome P450 2D6 (Homo sapiens) (UniProt P10635); assay: qHTS Assay for Inhibitors and Substrates of Cytochrome P450 2D6 (AID 891); note: nearly all actives have a fitted effect of over 60% in size; note: potency is the fitted concentration of half-maximal effect
Chain of Cytochrome P450 2D6 (Homo sapiens) (P10635 whole entry, looked up): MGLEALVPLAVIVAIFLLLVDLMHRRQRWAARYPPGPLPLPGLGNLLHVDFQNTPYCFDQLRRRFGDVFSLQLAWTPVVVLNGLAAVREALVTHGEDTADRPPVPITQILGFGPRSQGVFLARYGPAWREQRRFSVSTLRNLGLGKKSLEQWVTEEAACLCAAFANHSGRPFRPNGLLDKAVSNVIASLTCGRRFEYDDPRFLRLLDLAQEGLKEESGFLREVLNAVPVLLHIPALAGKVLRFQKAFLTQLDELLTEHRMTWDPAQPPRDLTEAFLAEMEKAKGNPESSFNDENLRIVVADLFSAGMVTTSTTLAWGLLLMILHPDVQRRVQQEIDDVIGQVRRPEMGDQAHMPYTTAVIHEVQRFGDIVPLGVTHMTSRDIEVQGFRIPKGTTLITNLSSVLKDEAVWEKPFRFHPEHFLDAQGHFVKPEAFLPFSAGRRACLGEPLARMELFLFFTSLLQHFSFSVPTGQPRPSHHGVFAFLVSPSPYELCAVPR
How it was run: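 Human CYP2D6 (5 nM) with 30 uM Luciferin-ME EGE (at Km) in 100 mM KPO4, compound preincubated 10 min, then NADPH regeneration system for 60 min at room temperature. Luciferin read by luminescence; normalized to 1.43 uM quinidine.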

[7] = biological target: Cytochrome P450 2C19 (Homo sapiens) (UniProt P33261); assay: qHTS Assay for Inhibitors and Substrates of Cytochrome P450 2C19 (AID 899); note: nearly all actives have a fitted effect of over 60% in size; note: potency is the fitted concentration of half-maximal effect
Chain of Cytochrome P450 2C19 (Homo sapiens) (P33261 whole entry, looked up): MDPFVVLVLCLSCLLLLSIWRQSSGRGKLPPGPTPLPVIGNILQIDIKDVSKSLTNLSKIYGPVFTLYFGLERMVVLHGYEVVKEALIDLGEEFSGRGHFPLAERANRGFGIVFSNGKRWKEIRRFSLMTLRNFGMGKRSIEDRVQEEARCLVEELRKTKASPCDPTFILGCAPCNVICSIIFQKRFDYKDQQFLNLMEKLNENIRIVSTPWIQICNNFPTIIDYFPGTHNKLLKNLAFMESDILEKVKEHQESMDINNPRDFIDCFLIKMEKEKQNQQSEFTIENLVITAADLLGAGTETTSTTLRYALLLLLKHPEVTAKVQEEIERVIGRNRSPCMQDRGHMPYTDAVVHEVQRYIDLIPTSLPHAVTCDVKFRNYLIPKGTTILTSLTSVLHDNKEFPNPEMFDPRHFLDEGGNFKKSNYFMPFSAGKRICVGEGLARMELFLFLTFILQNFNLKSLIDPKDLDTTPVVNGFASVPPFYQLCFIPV
How it was run: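 In 50mM KPO4, the reaction held 5nM enzyme and KM-level (10uM) Luciferin-H EGE; it ran 60 min at 37C after NADPH regeneration and a 10 min compound preincubation. Luminescence values were scaled to 57uM ketoconazole as complete inhibition.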

[8] = biological target: Cytochrome P450 3A4 (Homo sapiens) (UniProt P08684); assay: qHTS Assay for Inhibitors and Substrates of Cytochrome P450 3A4 (AID 884); note: % is set by controls: 0 for no effect and ±100 for the full control effect; nearly all actives have a fitted effect of over 50% in size
Chain of Cytochrome P450 3A4 (Homo sapiens) (P08684 whole entry, looked up): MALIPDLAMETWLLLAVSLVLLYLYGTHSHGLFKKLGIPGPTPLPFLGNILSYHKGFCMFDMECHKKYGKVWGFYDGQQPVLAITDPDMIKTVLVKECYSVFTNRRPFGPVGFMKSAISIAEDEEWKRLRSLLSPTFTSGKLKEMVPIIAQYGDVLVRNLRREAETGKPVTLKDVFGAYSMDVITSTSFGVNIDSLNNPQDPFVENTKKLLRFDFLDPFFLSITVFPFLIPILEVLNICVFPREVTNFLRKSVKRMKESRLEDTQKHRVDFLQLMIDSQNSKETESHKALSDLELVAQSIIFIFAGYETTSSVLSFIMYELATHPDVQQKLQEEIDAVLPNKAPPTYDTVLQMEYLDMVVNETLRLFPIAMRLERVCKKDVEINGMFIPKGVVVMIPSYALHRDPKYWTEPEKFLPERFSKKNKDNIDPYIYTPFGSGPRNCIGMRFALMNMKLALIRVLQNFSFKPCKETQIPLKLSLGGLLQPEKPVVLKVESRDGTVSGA
How it was run: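 20 nM human CYP3A4 with 25 uM Luciferin-PPXE (at KM) in 200 mM KPO4, preincubated 10 min with compound; NADPH regeneration started a 60 min RT reaction. Luciferin detected by luminescence, normalized to 57 uM ketoconazole as full inhibition.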

[9] = biological target: DNA dC->dU-editing enzyme APOBEC-3G (Homo sapiens) (UniProt Q9HC16); assay: qHTS for inhibitors of Vif-A3G interactions: Validation (AID 588379); note: 0% is about no effect
How it was run: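 HeLa cells stably expressing Vif and A3G-eYFP, 700 cells/well, incubated overnight at 37 deg C, then exposed to compound overnight at 37 deg C. Inhibition of Vif-mediated degradation read as increased yellow fluorescence (Ex 488/Em 500-530) by laser-scanning cytometry.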

[10] = biological target: Mitogen-activated protein kinase 10 (Mus musculus) (UniProt Q61831); assay: JNK3 AlphaScreen Assay (AID 530; active = well fitted curve in either direction with a large enough effect, not every such curve was filed as active;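 note: kinase came from lysate of stimulated human HepG2 cells; signal reports phosphorylation of biotinylated GST-cJun 1-79 at Ser73 with 10 µM ATP; % is set by controls: 0 for no effect and ±100 for the full control effect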)
How it was run: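 JNK3 came from HepG2 lysates pre-activated with IL-1beta and TNF-alpha and phosphorylated biotinylated GST-cJun (1-79) at 10 uM ATP, pH 7.6, room temperature. Compounds were titrated. AlphaScreen signal used anti-phospho-cJun (Ser73) antibody.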

[11] = Confirmation and Secondary Assay for Modulators of Hemoglobin Beta Chain Splicing at IVS2 654 locus (AID 910);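 note: per-well total GFP intensity by laser scanning cytometry after 2-day treatment; % of control where 0% means no effect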
How it was run: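 HeLa cells stably carrying EGFP interrupted by mutant beta-globin IVS2-654 intron (CMV-driven) were treated with compound for 2 days at 37C; corrected splicing was scored as total peak GFP intensity per well (488 nm excitation, 500-520 nm emission).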

[12] = Confirmation and Secondary Assay for Modulators of Hemoglobin Beta Chain Splicing at IVS2 705 locus (AID 930);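 note: HeLa cells stably expressing the EGFP-705 splicing reporter; GFP fluorescence per well restored by corrected splicing of the IVS2-705 intron in EGFP; % of control where 0% means no effect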
How it was run: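 First, HeLa EGFP-705 cells are seeded at 500/well in Optimem with 2% FCS and left overnight. Next, compound or DMSO is added for 2 days. Finally wells are laser-scanned and total peak GFP intensity scored.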

[13] = biological target: Guanine nucleotide-binding protein G(i) subunit alpha-1 (Homo sapiens) (UniProt P63096); assay: qHTS Assay for Inhibitors of RGS12 GoLoco Motif Activity (Green Fluorophore) (AID 879); note: potency is the fitted concentration of half-maximal effect
How it was run: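 Fluorescence polarization assay: 50 nM Gαi1 with 10 nM FITC-labeled RGS12 GoLoco peptide in 10 mM Tris pH 7.5, 150 mM NaCl, 0.1 mM GDP, 0.05% NP40, 10 min at room temperature with compound.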

[14] = qHTS Assay for Identification of Small Molecule Agonists for Hypoxia Response Element Signaling Pathway (AID 914; active = well fitted activation curve with a large enough effect in the signal ratio, with a control signal flat, not every such curve was filed as active; the % refers to the signal ratio; note: % of control where 0% means no effect); conditions: ME-180 HRE-bla reporter, beta-lactamase ratio, CoCl2, 17 h; activation: stronger effect = higher value
How it was run: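 Positive modulation of EC50 CoCl2-induced hypoxia response element signaling is measured in ME-180 cells with a beta-lactamase reporter. Compounds are titrated, incubation runs 17 hours, and %Activity derives from the blue/green ratio.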

[15] = qHTS Assay for Identification of Small Molecule Antagonists for Thrombopoietin (TPO) Signaling Pathway (AID 918); conditions: TPO-dependent cell signaling reporter, antagonist mode; note: potency is the fitted concentration of half-maximal effect; nearly all actives have a fitted effect of over 60% in size
How it was run: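 Murine Ba/F3 cells stably expressing human TPO receptor and a Glycoprotein IIb promoter–luciferase reporter were IL-3-starved overnight, treated with compounds plus TPO (26 pM final, its EC50) for 24 hrs at 37 C, then read by luminescence.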

[16] = biological target: Muscarinic acetylcholine receptor M1 (Rattus norvegicus) (UniProt P08482); assay: qHTS Assay for Antagonists of Acetylcholine Muscarinic M1 Receptor: Kinetic Measurement of Intracellular Calcium Response (AID 943); note: nearly all actives have a fitted effect of over 75% in size; note: potency is the fitted concentration of half-maximal effect;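 for activity change, negative = inhibition: Fluo-4 calcium signal as peak divided by basal fluorescence over 4 min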
Chain of Muscarinic acetylcholine receptor M1 (Rattus norvegicus) (P08482 whole entry, looked up): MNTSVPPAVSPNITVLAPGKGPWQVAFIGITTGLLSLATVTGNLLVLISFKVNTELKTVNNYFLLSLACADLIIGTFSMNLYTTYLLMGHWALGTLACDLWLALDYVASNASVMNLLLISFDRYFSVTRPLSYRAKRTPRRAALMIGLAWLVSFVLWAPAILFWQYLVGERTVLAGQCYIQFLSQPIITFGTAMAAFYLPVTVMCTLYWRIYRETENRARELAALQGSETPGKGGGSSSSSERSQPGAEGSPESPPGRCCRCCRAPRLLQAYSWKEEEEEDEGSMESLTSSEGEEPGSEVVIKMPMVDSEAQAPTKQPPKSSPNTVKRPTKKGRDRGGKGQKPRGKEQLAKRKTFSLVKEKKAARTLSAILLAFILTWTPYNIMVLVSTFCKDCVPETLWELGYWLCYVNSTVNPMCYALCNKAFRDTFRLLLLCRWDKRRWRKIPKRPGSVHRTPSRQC
How it was run: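 CHO cells stably expressing rat M1 were loaded with no-wash Fluo-4 dye for 1 h at 37C, pre-incubated 10 min with compound, then challenged with EC80 carbachol (100 nM final); kinetic calcium read 4 min, peak/basal ratio.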

[17] = biological target: Muscarinic acetylcholine receptor M1 (Rattus norvegicus) (UniProt P08482); assay: qHTS Assay for Antagonists of Acetylcholine Muscarinic M1 Receptor: Measurement of IP-One Response (AID 944); note: nearly all actives have a fitted effect of over 75% in size
How it was run: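 CHO cells expressing rat M1 receptor, recovered overnight, were pre-incubated 10 min with compound, then stimulated 30 min with carbachol at EC80 (200 nM) in LiCl-containing buffer, pH 7.4. IP1 accumulation was read by HTRF (620/665 nm).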

[18] = biological target: Pyruvate kinase PKM (Homo sapiens) (UniProt P14618); assay: qHTS Assay for Activators of Human Muscle Pyruvate Kinase (AID 954; active = well fitted curve in the direction sought with a large enough effect, not every such curve was filed as active;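 note: 0% = uninhibited enzyme and -100% = no enzyme or full thiadiazolimine inhibition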)
Chain of Pyruvate kinase PKM (Homo sapiens) (P14618 whole entry, looked up): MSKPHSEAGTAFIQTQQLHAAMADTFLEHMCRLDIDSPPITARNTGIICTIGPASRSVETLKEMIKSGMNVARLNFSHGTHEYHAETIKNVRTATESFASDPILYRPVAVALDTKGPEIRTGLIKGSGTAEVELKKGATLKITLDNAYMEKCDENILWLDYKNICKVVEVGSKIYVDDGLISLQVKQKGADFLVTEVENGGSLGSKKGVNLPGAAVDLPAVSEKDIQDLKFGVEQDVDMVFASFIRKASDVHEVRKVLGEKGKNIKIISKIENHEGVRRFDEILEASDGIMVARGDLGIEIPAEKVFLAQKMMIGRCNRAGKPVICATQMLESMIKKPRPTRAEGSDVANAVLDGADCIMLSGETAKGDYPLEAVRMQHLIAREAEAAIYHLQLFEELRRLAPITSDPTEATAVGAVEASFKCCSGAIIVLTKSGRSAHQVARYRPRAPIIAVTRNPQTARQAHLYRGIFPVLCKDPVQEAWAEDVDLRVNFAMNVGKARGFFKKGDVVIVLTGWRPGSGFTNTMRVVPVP
How it was run: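 Luminescence from a luciferase ATP-detection/stop reagent reported PKM2 activity. Reactions contained 0.1 nM purified human enzyme, 0.5 mM PEP, 0.1 mM ADP and 7 mM MgCl2 at pH 7.2, run 1 h at RT.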

[19] = biological target: Pyruvate kinase PKM (Homo sapiens) (UniProt P14618); assay: qHTS Assay for Inhibitors of Human Muscle Pyruvate Kinase (AID 958)
How it was run: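 Compound pinned into substrate mix (0.5 mM PEP, 0.1 mM ADP), then 0.1 nM PKM2 added; 1 h, RT. Stop/detection luciferase reagent added, luminescence read. Normalized to no-inhibition and no-enzyme or reference-inhibitor controls.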

[20] = biological target: Pyruvate kinase (Leishmania mexicana) (UniProt Q27686); assay: qHTS Validation Assay for Activators of Leishmania Mexicana Pyruvate Kinase (AID 959)
How it was run: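 qHTS eight-point titrations against 0.2 nM LmPYK (E451W) in imidazole buffer pH 7.2 with 0.5 mM PEP, 0.1 mM ADP; 1 h, room temperature. Readout: PKLight luminescence, normalized to neutral DMSO wells.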

[21] = biological target: Alpha-galactosidase A (Homo sapiens) (UniProt P06280); assay: Counterscreen for Glucocerebrosidase Inhibitors: qHTS Assay for Human alpha-Galactosidase at pH 4.5 (AID 992); note: 0% is about no effect
How it was run: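 Enzyme at 2 nM final was combined with compound (0.7 nM to 77 uM) and 80 uM 4-methylumbelliferyl alpha-D-galactopyranoside in 50 mM citric acid, 0.005% Tween-20, pH 4.5. After 20 min at room temperature, fluorescence was read (Ex 365/Em 440 nm); AC50 came from Hill fits.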

[22] = biological target: Cytochrome P450 3A4 (Homo sapiens) (UniProt P08684); assay: qHTS Assay for Activators of Cytochrome P450 3A4 (AID 885); note: nearly all actives have a fitted effect of over 65% in size
How it was run: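 20nM CYP3A4 + 25uM Luciferin-PPXE (=KM), 200mM KPO4; cpd 10 min RT; NADPH regen, 60 min RT; stop w/ detection buffer, 20 min; luminescence. Normalized to 57 uM ketoconazole.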

[23] = biological target: Alpha-galactosidase (Coffea arabica) (UniProt Q42656); assay: Counterscreen for Glucocerebrosidase Inhibitors: qHTS Assay for Coffee Bean alpha-Galactosidase at pH 4.5 (AID 957);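 note: plate controls were enzyme alone for no effect and no enzyme for full effect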
How it was run: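 Green coffee bean enzyme (2 nM final) was incubated with compounds (0.7 nM to 77 uM) and 4-methylumbelliferyl alpha-D-galactopyranoside (80 uM final) in 50 mM citric acid, 0.005% Tween-20, pH 4.5, 20 min at room temperature; AC50 from Hill fits.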

[24] = biological target: Alpha-galactosidase (Coffea arabica) (UniProt Q42656); assay: Counterscreen for Glucocerebrosidase Inhibitors: qHTS Assay for Coffee Bean alpha-Galactosidase at pH 5.9 (AID 998);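 note: plate controls were uninhibited enzyme for no effect and no-enzyme basal signal for full effect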
How it was run: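 Green coffee bean enzyme (2 nM final) was incubated with compounds (0.7 nM–77 uM) and 4-methylumbelliferyl alpha-D-galactopyranoside (80 uM) in citrate buffer pH 5.9, 20 min at room temperature. High-pH stop; fluorescence 365/440 nm; AC50 from Hill fits.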

[25] = NFAT Signaling Pathway (AID 444; active = well fitted curve in either direction with a large enough effect, not every such curve was filed as active;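 note: carbachol stimulus at about its EC50 of 1 µM final; % is set by controls: 0 for no effect and ±100 for the full control effect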); conditions: Jurkat NFAT-bla M1, carbachol, beta-lactamase ratio, 5 h; at 17.2 µM (top of the series) unless noted
How it was run: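 Jurkat cells carrying an NFAT-driven β-lactamase reporter and co-transfected muscarinic M1 receptor were treated with compound plus carbachol (1 uM final, an EC50 level) for 5 h at 37 °C. CCF4 loading followed for 1 h at RT; 460/530 nm ratio gave %activity.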

[26] = Stat Signaling Pathway (AID 446; active = well fitted curve in either direction with a large enough effect, not every such curve was filed as active;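 note: ME-180 cervical cancer cells given 40 pM IL-6 alongside compound; SIE-controlled beta-lactamase reporter measured as 460/530 nm FRET emission ratio; % is set by controls: 0 for no effect and ±100 for the full control effect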)
How it was run: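 ME-180 SIE-bla cells; overnight plating; cpd + IL-6 40 pM, 5 h, 37 C; LiveBLAzer 2.5 h RT; 460/530 nm emission ratio. Normalized to 300 pM IL-6 and 125 nM JAK inhibitor controls.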

CN1CCc2cc3c(cc2[C@@H]1[C@H]1OC(=O)c2c1ccc1c2OCO1)OCO3
inactive: Potency [2] > 46 µM | Potency [3] > 46 µM | outcome [4]
active: Potency [1] 15.8 µM and 12.6 µM | Potency [5] 3.98 µM | Potency [6] 15.8 µM | Potency [7] 100 nM and 15.8 nM

CC[C@]1(O)C(=O)OCc2c1cc1n(c2=O)Cc2cc3ccccc3nc2-1
active: Potency [1] 5.01 µM
inactive: Potency [2] > 46 µM | Potency [3] > 46 µM | Potency [5] | Potency [8] | Potency [6] | Potency [7] | outcome [9]

CCCC[C@@H]1C[C@H]1C(NP(=O)(c1ccccc1)c1ccccc1)c1ccc(Cl)cc1 (some centres not stated)
inactive: Potency [1] | outcome [10] | Potency [6]

COc1cc2c(cc1OC)[C@]13CCN4CC5=CCO[C@@H]6CC(=O)N2[C@@H]1[C@H]6[C@@H]5C[C@H]43
inactive: Potency [1] | outcome [10] | Potency [5] | Potency [6] | Potency [7]

COc1ccc2c(c1O)-c1c(OC)c(OC)cc3c1[C@@H](C2)N(C)CC3
inactive: Potency [2] > 46 µM | Potency [3] > 46 µM | Potency [5] | Potency [8] | Potency [7] | Potency [11] | outcome [12]
active: Potency [1] 15.8 µM

C[C@@]12CC[C@H](O)C[C@@H]1CC[C@H]1[C@H]2C[C@@H](O)[C@]2(C)[C@@H](C3=CC(=O)OC3)CC[C@@]12O
inactive: Potency [1] | Potency [2] > 46 µM | Potency [3] > 46 µM | Potency [5] | Potency [6] | Potency [7]

CN[C@@H](C)[C@@H](O)c1ccccc1
inactive: Potency [2] > 46 µM | Potency [3] > 46 µM | outcome [4] | activation [14] 24.4% | Potency [16] | Potency [17] | outcome [18] | outcome [20] | outcome [21]
active: Potency [1] 3.16 µM | Potency [13] 7.94 µM | Potency [5] 0.794 µM | Potency [6] 12.6 µM | Potency [7] 1.58 µM | Potency [15] 3.16 µM | Potency [19] 7.94 µM

COc1cc2c(cc1O)-c1c(O)c(OC)cc3c1[C@H](C2)N(C)CC3
active: Potency [1] 3.16 µM | Potency [6] 2.51 µM
inactive: Potency [2] > 46 µM | Potency [3] > 46 µM | outcome [9]

CCCCCCCCCCCCCC(=O)O[C@H]1[C@@H](C)[C@@]2(O)[C@@H](C=C(CO)C[C@]3(O)C(=O)C(C)=C[C@@H]23)C2C(C)(C)[C@]21OC(C)=O (some centres not stated)
inactive: Potency [1] | Potency [2] > 46 µM | Potency [3] > 46 µM | Potency [13] | Potency [22] | Potency [17] | outcome [18] | outcome [23] | outcome [21] | outcome [24]
active: Potency [16] 20 nM

CC(C)[C@@]1(NC(=O)[C@@H]2C=C3c4cccc5[nH]cc(c45)C[C@H]3N(C)C2)O[C@@]2(O)[C@@H]3CCCN3C(=O)[C@H](Cc3ccccc3)N2C1=O
inactive: activity change, negative = inhibition [25] -19% | outcome [26] | Potency [2] > 20.6 µM
